Assay outcomes deposited in PubChem by National Center for Advancing Translational Sciences (NCATS).
Pf Dd2 growth: inhibitors of Plasmodium falciparum Dd2 growth. P. falciparum Dd2 growth, SYBR Green, 72 h. Potency, µM (top dose mostly 28.9 µM), usual class: inhibitors. actives 4.3% (n = 120,000). AID 1347417; active = well fitted inhibition curve with a large enough effect; note: nearly all actives have a fitted effect of over 65% in size
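Readout: SYBR Green fluorescence, 485 nm excitation, 535 nm emission, after ~16 h lysis at 37C. Before that, Dd2-infected red cells (2.5% hematocrit) grew 72 h with compound, 29 uM top final concentration.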
Each line names hits and unclear results; the compound was inactive in the other large screens. The sample as a whole holds a higher share of hits than the screen did.

O=c1[nH]c(C2CCN(CC3CCCC3)CC2)nc2ccc(F)cc12	none
Cc1nnc2ccc(NCc3ccccc3F)nn12	none
COc1ccc(-c2cc3nc(C)c(CCC(=O)N4CCN(c5cccc(Cl)c5)CC4)c(C)n3n2)c(OC)c1	Pf Dd2 growth 10µM
COc1ccc(CN2CCN(Cc3cc(=O)oc4cc(C)ccc34)CC2)c(OC)c1OC	none
O=C(NCC(F)(F)F)c1cc(C2CC2)nc2onc(C3CCCNC3)c12 (configuration not stated)	none
CCc1ccc(N2CC(c3noc(-c4ccc5ncccc5c4)n3)CC2=O)cc1 (configuration not stated)	none
Cc1cccc(-c2ccccc2CN)c1	Pf Dd2 growth 10µM
C[C@@]12CC[C@H]3O[C@H](COc4ccccc4)OC[C@@]3(C)C1CC[C@@H](O)C2CC(=O)N1CCCC1 (some centres not stated)	none
CC(=O)N1CCC(N[C@@H]2CO[C@H](CNC(=O)CC(C)(C)C)[C@H]2O)CC1	none
Cn1ncc(N2CCN(CC3(O)CNCCOC3)CC2)cc1=O (configuration not stated)	none
COc1cccc(N2C(=O)NC(=NC3CCCCC3)C23CCN(C(C)=O)C3)c1 (configuration not stated)	none
CN1CCN([C@@H]2[C@H](O)[C@H](CO)O[C@@H]2CNC(=O)c2ccco2)CC1	none
CCCc1nc(C(=O)NC(C)c2nncn2CCOC)cs1 (configuration not stated)	none
CCOc1ccc(NC(=O)N2CCC(c3ccc(C)cc3)C2)cc1 (configuration not stated)	none
Cc1ccccc1OCC(=O)Nc1ccc2nc(SCC(=O)N(C)c3ccccc3)sc2c1	none
O=C(NCc1ccccc1)N1CCC(N2CC(OCC3CC3)C23CCOCC3)CC1 (configuration not stated)	none
CC(=O)NC1(C)CN(c2cccc(C(F)(F)F)c2)C1	none
COc1ccc(C(=O)N2CCCCCCNC(=O)[C@@H]3CCC[C@@H]32)c(OC)n1	none
O=C(N[C@@H]1COCC[C@@H]1OCC1CC1)c1ccc2c(c1)CCCO2	none
COc1ccc(C2=NS(=O)(=O)N(C)C(C(=O)Nc3cc(C)ccc3O)=C2)cc1OC	none
COc1cc2nc(Nc3cccc(F)c3)nc(N)c2cc1OC	Pf Dd2 growth 2.24µM
O=C(c1ccc(Cl)nc1)N1CCCC(c2nn(-c3ccc(F)cc3)c(=O)[nH]2)C1 (configuration not stated)	none
C[C@@H]1C(=O)O[C@H]2[C@H]1CC[C@@]1(C)Cc3sc(NC(=O)NC4CCCCC4)nc3[C@@H](C)[C@H]21	Pf Dd2 growth 11µM
CNC(=O)N1CCC(C2CCN(C3CCSCC3)C2)CC1 (configuration not stated)	none
COc1ccc(NC(=O)N2CCc3c([nH]c4ccc(OC)cc34)C2c2ccc(OC)cc2)cc1 (configuration not stated)	Pf Dd2 growth 4.47µM
O=C(NCc1cccs1)c1csc(N2CCN(c3ccc(F)cc3)CC2)n1	none
CC1(O)CCCN(c2ccc(-c3nc(CCCc4ccccc4)no3)cn2)C1 (configuration not stated)	none
CCNc1cc(N2CCC(CCC(=O)N(CC)CC)CC2)ncn1	none
CNC(=O)[C@@H](c1ccccc1)N1CCC[C@H]1C(=O)NCc1ccncc1	none
COc1ccc(CCNC(=O)c2cc3c(N4CCCC4)nc(C)cn3n2)cc1OC	none
O=C(NCCc1ccccn1)c1ccc(-c2nnc3ccc(NC(=O)C4CCC4)cn23)cc1	Pf Dd2 growth 0.56µM
COCC(=O)N1CCC2(C1)C(=O)N(CCc1ccccc1)c1ccccc12 (configuration not stated)	none
COc1ccc(NC(=O)c2nnn(Cc3ccccc3C)c2N)c(OC)c1	Pf Dd2 growth 1.1µM
Cc1ccc(C)c(-c2nc(Cn3c(=O)cc(-c4ccccc4)c4c(C)nn(C)c43)c(C)o2)c1	none
CS(=O)(=O)N1CCCC1c1noc(CCC(=O)N2CC=C(c3ccccc3)CC2)n1 (configuration not stated)	none
CCOC(=O)c1ccccc1NC(=O)Cn1ccn2nc3c(c2c1=O)CCCCC3	none
CN1C(=O)c2cccn2CC1C(=O)N1CCCC1 (configuration not stated)	none
Cc1cc(OCCN(C)C)c(C)c2c1CC[C@@H]([C@H](C)C(=O)NCc1ccccc1)C2	none
CN1CCN(CC(N)C2CCCCC2)CC1 (configuration not stated)	none
Fc1ccccc1N1CCN(Cc2nnc(-c3ccc4c(c3)OCO4)o2)CC1	none
CC1(c2ccccc2)N(Cc2ccccc2F)C(=O)OC12CCN(Cc1cccnc1N)CC2 (configuration not stated)	none
COc1ccc(C(=O)N[C@@H]2CCC[C@@H]2C(=O)N2CCN(c3ccccc3F)CC2)cc1	Pf Dd2 growth 10µM
O=C(NCc1nc(-c2ncccn2)no1)C1CCCN(Cc2ccco2)C1 (configuration not stated)	none
Cc1ccc(-n2ncc(C(=O)NCCN3CCC(Cc4ccccc4)CC3)c2C2CCN(C(=O)OC(C)(C)C)CC2)cc1	Pf Dd2 growth 3.2µM
COc1ccc(C(=O)NC[C@H]2O[C@H](Cc3cc(COc4ccccc4)on3)CC[C@@H]2O)cc1	none
COCCNC(=O)CCSc1nc(-c2ccc(OC)cc2)cc(C(F)(F)F)n1	none
CC(C)N1CCN(C(=O)CN2CC3CC(C2)[C@H]2CCCC(=O)N2C3)CC1 (some centres not stated)	none
O=C(c1ccncc1)N1CCCC1c1nc(CCOCC2CCCC2)no1 (configuration not stated)	none
Cc1cn2nnc(C(=O)NC3CCCCCCC3)c2c(=O)[nH]1	Pf Dd2 growth 7.9µM
Cc1cc(C(=O)N2c3ccccc3CC2c2nc(C(C)C)no2)nn1C (configuration not stated)	none
COCCC(=O)N[C@H]1CC[C@]2(C)CC[C@@H]([C@H](C)C(=O)NCc3ccco3)[C@H](O)[C@H]2[C@@H]1C	none
CCOC(=O)c1ccc(N2C(=O)c3[nH]nc(-c4ccc(OC)cc4)c3C2c2ccc(C)cc2)cc1 (configuration not stated)	Pf Dd2 growth 8.91µM
